Experimental findings from publication PMC7862700, “An all-to-all approach to the identification of sequence-specific readers for epigenetic DNA modifications on cytosine” are described below.

Common to all, as to test: DAPPL (digital affinity profiling via proximity ligation, sequencing); 10 mM Tris-HCl pH 7.5, 50 mM NaCl, 1 mM DTT, 4% glycerol, room temperature, 30 min; GST-TFs on glutathione beads, 16-mer random dsDNA library, 0.1% formaldehyde crosslink after washing; high values mean tight binding
The target in one test is T1, FLI1 (Homo sapiens, UniProt Q01543 1-452).
T1 sequence: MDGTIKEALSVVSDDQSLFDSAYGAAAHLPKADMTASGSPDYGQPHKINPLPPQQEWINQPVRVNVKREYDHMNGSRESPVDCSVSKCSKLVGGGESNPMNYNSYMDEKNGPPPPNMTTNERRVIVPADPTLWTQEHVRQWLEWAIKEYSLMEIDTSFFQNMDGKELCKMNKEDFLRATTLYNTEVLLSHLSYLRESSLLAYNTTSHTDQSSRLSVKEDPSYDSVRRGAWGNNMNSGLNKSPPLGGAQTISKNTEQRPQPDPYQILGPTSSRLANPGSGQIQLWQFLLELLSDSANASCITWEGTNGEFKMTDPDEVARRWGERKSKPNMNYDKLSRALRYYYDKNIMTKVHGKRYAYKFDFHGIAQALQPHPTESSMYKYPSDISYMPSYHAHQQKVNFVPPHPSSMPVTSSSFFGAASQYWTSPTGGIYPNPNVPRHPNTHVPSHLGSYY
The following applies: protein: recombinant; tags: N-terminal GST; dsDNA, one strand shown. The method, boiled down:
(§1)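 Binding signal is given per hexamer as its read frequency for a factor divided by its frequency in the tag-only sample. GST-fused human transcription factors were expressed in yeast, captured on glutathione beads, barcoded with DNA and pooled with that sample, then incubated with 200 nmole of a 16-mer random double-stranded DNA library in Tris/NaCl/DTT/glycerol buffer for 30 min at room temperature. The pools were then washed, crosslinked, proximity-ligated, amplified by PCR and sequenced on an Illumina NextSeq500.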

The target in a further test is T2, ELK1 (Homo sapiens, UniProt P19419 1-428).
T2 sequence: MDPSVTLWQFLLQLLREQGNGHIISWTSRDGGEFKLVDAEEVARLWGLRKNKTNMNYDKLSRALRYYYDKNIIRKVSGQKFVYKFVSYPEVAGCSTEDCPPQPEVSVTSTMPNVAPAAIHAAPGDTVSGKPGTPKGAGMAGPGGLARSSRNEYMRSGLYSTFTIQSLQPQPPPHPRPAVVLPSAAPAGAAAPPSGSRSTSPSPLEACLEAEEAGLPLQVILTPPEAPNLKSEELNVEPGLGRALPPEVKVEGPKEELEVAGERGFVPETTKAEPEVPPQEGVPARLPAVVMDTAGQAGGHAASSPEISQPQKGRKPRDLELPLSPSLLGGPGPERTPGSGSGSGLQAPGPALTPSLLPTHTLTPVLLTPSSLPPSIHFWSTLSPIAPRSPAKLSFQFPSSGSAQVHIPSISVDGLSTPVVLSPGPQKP
The note with it: protein: recombinant; tags: N-terminal GST; dsDNA, one strand shown. The method, boiled down: as §1

The next test concerns the target T3, GABPA (Homo sapiens, UniProt Q06546 1-454).
T3 sequence: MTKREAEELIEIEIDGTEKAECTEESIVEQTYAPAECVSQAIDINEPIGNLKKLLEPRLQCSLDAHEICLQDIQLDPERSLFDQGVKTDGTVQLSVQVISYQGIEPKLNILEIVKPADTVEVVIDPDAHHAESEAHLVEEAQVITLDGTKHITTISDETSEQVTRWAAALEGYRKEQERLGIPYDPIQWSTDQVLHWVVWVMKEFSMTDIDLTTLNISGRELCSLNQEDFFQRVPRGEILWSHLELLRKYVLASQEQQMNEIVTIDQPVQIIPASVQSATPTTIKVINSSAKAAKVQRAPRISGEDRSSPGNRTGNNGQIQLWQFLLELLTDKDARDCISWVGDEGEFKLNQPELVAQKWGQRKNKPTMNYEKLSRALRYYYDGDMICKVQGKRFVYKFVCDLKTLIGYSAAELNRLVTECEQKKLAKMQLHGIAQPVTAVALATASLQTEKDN
The note with it: protein: recombinant; tags: N-terminal GST; dsDNA, one strand shown. The procedure, abridged:
as §1

A further test concerns the target T4, ERG (Homo sapiens, UniProt P11308 1-479).
T4 sequence: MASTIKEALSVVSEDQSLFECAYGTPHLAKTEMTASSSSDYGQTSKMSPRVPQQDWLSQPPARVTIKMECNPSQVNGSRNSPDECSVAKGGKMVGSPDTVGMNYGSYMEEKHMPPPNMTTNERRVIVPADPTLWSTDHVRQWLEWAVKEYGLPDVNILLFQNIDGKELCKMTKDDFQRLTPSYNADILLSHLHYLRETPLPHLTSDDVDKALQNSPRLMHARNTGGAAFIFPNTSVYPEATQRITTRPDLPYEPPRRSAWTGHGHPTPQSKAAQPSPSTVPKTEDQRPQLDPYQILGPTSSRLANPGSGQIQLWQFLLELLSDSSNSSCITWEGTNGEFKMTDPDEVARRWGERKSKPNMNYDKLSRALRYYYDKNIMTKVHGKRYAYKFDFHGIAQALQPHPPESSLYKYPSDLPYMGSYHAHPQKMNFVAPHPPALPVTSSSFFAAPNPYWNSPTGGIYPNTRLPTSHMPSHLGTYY
The following applies: protein: recombinant; tags: N-terminal GST; dsDNA, one strand shown. The method, boiled down:
as §1

A further test has as its target ELF1 (Homo sapiens, UniProt P32519 1-619). The note with it: protein: recombinant; tags: N-terminal GST; dsDNA, one strand shown. The procedure, abridged:
as §1

Another test has as its target T5, EHF (Homo sapiens, UniProt Q9NZC4 1-300).
T5 sequence: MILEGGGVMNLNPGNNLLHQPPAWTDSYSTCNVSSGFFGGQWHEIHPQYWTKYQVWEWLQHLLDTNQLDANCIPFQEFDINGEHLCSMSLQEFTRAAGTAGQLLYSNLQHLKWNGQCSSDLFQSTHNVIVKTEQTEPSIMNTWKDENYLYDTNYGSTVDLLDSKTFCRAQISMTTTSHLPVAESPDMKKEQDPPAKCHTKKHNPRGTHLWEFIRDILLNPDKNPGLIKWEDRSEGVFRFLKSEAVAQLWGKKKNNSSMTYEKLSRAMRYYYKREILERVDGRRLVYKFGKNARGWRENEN
The following applies: protein: recombinant; tags: N-terminal GST; dsDNA, one strand shown. The procedure, abridged: as §1

Another test addresses SPI1 (Homo sapiens, UniProt P17947 1-270). The following applies: protein: recombinant; tags: N-terminal GST; dsDNA, one strand shown. The method, boiled down:
as §1

For the next test, the target named is SPIB (Homo sapiens, UniProt Q01892 1-262). The following applies: protein: recombinant; tags: N-terminal GST; dsDNA, one strand shown. The procedure, abridged:
as §1

In a further test the target is T6, ELK3 (Homo sapiens, UniProt P41970 1-407).
T6 sequence: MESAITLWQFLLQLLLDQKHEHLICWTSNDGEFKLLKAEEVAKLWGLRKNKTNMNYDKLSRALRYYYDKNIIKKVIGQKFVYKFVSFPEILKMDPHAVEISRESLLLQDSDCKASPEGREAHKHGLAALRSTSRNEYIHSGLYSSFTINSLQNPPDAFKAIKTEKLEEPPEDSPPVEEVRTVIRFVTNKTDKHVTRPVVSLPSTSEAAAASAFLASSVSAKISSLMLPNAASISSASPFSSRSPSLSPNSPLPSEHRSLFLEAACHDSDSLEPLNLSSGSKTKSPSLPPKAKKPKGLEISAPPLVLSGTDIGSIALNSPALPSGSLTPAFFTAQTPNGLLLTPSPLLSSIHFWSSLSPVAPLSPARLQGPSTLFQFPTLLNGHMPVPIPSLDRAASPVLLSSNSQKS
The following applies: protein: recombinant; tags: N-terminal GST; dsDNA, one strand shown. The procedure, abridged: as §1

Another test addresses T7, FEV (Homo sapiens, UniProt Q99581 1-238).
T7 sequence: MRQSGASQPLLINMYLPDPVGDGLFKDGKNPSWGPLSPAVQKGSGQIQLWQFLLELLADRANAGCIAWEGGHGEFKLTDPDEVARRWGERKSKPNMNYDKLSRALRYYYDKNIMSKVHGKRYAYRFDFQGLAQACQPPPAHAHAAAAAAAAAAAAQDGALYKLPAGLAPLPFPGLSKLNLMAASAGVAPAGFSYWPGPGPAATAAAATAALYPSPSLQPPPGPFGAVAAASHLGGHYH
The note with it: protein: recombinant; tags: N-terminal GST; dsDNA, one strand shown. The procedure, abridged: as §1

The next test deals with ETV5 (Homo sapiens, UniProt P41161 1-510). The following applies: protein: recombinant; tags: N-terminal GST; dsDNA, one strand shown. The method, boiled down:
as §1

Another test concerns the target HSF1 (Homo sapiens, UniProt Q00613 1-529). The note with it: protein: recombinant; tags: N-terminal GST; chain copies: 3; dsDNA, one strand shown. The procedure, abridged: as §1
The target in a further test is T8, SPIC (Homo sapiens, UniProt Q8N5J4 1-248).
T8 sequence: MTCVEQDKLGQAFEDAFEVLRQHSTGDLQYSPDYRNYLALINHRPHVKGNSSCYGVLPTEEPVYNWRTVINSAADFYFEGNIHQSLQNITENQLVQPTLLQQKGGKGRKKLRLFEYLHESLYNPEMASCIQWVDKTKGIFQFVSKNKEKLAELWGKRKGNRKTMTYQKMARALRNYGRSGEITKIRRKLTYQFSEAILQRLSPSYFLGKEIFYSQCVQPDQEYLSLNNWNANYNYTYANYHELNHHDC
The note with it: protein: recombinant; tags: N-terminal GST; dsDNA, one strand shown. The method, boiled down: as §1

The target in another test is ELF4 (Homo sapiens, UniProt Q99607 1-663). The following applies: protein: recombinant; tags: N-terminal GST; dsDNA, one strand shown. The method, boiled down: as §1
Sequence of ELF4 (Q99607 whole entry): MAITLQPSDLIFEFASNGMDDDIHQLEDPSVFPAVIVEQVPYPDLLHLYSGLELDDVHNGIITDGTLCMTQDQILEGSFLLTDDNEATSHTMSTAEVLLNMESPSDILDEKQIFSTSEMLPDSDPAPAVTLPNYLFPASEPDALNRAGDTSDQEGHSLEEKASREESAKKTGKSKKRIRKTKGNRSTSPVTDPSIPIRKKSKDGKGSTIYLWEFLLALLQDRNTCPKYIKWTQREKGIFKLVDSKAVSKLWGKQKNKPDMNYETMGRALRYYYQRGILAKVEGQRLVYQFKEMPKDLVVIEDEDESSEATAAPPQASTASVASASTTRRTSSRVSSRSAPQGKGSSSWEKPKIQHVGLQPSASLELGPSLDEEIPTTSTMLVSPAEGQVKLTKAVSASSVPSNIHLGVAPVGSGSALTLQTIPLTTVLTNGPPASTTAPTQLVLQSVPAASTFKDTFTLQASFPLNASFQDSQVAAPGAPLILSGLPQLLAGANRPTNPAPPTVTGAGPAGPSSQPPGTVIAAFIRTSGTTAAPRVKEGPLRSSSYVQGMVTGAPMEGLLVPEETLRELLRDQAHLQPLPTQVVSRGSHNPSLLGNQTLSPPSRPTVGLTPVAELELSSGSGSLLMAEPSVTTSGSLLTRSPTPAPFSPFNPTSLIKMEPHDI
The next test has as its target T9, ELK4 (Homo sapiens, UniProt P28324-2 1-405).
T9 sequence: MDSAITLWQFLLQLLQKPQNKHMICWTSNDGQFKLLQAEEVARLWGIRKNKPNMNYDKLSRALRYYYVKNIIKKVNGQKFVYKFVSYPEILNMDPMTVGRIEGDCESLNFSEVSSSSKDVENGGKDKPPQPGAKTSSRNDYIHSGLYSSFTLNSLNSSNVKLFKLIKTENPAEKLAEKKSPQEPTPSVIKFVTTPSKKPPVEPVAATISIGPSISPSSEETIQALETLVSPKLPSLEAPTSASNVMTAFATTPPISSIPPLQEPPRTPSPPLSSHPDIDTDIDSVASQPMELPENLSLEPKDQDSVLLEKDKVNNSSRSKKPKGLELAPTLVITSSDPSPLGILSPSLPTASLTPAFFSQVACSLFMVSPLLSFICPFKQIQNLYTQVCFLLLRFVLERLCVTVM
The note with it: protein: recombinant; tags: N-terminal GST; dsDNA, one strand shown. The procedure, abridged: as §1

The target of the next test is T10, ETV2 (Homo sapiens, UniProt O00321 1-342).
T10 sequence: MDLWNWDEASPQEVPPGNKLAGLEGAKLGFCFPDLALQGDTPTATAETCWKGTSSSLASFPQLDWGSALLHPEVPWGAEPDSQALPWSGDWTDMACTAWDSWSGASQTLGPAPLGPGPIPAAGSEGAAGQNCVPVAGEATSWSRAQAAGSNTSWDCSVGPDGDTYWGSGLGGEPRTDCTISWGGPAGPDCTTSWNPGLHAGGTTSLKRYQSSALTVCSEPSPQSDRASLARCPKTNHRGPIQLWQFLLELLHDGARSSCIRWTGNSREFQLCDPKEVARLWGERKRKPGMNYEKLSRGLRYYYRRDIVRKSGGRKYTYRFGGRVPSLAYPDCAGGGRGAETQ
The following applies: protein: recombinant; tags: N-terminal GST; dsDNA, one strand shown. The method, boiled down:
as §1

In a further test the target is T11, ELF3 (Homo sapiens, UniProt P78545 1-371).
T11 sequence: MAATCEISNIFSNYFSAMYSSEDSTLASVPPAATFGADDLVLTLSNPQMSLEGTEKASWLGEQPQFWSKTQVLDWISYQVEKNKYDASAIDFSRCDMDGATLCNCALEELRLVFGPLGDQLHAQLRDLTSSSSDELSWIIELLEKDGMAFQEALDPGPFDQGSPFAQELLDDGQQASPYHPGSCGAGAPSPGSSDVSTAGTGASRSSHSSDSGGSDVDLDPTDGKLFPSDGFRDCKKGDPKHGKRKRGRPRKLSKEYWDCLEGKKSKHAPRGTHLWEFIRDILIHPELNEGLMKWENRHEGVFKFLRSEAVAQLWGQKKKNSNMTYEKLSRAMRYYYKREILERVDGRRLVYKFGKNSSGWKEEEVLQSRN
The following applies: protein: recombinant; tags: N-terminal GST; dsDNA, one strand shown. The method, boiled down: as §1

In another test the target is CRX (Homo sapiens, UniProt O43186 1-299). The note with it: protein: recombinant; tags: N-terminal GST; dsDNA, one strand shown. The method, boiled down: as §1
Sequence of CRX (O43186 whole entry): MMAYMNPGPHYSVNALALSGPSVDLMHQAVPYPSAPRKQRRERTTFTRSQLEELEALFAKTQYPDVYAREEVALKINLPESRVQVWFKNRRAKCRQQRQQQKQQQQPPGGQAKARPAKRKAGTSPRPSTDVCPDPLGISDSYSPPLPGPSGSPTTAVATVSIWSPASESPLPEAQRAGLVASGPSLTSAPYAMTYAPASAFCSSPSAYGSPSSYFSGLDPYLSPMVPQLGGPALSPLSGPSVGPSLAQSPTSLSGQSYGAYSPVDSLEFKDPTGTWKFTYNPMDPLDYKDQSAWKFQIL
A further test deals with ETV1 (Homo sapiens, UniProt P50549 1-477). The note with it: protein: recombinant; tags: N-terminal GST; dsDNA, one strand shown. The method, boiled down: as §1
Sequence of ETV1 (P50549 whole entry): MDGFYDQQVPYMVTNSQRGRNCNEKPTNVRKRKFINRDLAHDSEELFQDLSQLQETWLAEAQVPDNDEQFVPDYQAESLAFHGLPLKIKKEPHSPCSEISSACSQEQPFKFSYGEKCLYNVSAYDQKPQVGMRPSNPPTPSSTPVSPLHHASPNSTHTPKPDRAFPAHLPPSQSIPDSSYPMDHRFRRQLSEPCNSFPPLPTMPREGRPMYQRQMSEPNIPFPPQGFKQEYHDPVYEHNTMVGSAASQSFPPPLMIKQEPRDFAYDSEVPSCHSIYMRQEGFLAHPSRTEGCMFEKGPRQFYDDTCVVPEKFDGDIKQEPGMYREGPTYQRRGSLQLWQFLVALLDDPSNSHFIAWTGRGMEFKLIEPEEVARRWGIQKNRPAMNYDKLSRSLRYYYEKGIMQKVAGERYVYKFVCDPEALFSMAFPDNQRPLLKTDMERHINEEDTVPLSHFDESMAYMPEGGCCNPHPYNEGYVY

Sequence of ETV5 (P41161 whole entry): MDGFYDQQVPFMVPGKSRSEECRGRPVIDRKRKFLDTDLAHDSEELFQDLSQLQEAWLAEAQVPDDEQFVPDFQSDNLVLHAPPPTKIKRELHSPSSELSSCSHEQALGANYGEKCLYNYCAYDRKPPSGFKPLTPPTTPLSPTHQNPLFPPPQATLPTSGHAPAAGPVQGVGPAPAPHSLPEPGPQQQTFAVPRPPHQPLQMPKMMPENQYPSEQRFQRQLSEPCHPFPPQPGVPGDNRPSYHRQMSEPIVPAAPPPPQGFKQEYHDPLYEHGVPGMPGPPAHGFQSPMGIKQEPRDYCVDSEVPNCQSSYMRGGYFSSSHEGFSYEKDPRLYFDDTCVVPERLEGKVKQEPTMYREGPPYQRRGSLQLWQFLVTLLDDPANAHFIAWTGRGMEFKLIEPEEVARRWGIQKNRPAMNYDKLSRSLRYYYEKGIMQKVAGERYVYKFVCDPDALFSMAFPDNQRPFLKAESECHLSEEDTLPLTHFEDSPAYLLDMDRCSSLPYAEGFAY
Sequence of HSF1 (Q00613 whole entry): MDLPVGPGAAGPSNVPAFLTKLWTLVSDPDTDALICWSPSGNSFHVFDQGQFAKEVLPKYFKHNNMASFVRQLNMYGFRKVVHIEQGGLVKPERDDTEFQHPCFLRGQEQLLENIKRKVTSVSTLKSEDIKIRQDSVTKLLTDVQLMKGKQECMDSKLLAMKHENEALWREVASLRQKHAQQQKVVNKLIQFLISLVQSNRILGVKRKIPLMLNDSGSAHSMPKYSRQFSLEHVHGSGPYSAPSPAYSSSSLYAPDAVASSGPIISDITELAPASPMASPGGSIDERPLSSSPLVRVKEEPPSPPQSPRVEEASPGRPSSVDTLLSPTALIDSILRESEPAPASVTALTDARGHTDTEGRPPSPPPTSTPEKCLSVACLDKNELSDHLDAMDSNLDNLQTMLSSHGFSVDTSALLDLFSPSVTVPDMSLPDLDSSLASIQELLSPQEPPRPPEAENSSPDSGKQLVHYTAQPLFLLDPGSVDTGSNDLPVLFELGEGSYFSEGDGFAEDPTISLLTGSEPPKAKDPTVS
Sequence of ELF1 (P32519 whole entry): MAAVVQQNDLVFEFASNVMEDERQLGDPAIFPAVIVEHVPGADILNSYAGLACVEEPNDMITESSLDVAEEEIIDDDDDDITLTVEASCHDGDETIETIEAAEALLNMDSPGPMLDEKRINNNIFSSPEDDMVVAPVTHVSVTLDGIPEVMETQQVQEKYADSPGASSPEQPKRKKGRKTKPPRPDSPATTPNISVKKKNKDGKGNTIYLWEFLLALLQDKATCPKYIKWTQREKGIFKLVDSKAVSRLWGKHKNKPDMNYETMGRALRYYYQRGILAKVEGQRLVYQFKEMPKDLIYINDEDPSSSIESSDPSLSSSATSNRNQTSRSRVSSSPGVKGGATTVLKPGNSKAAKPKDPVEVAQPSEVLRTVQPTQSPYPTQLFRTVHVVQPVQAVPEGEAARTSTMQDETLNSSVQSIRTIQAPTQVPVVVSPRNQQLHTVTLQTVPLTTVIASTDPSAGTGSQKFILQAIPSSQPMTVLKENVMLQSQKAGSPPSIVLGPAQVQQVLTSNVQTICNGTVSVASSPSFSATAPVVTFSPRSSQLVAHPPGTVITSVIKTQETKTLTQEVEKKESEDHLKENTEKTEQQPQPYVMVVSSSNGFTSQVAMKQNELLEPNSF
Sequence of SPIB (Q01892 whole entry): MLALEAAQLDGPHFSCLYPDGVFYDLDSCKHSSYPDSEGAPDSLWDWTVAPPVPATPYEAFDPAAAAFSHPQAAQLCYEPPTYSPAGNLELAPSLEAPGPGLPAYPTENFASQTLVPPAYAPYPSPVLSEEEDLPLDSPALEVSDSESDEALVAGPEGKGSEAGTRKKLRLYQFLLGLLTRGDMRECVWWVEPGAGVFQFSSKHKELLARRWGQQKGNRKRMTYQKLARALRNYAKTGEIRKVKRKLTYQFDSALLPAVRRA

Turning to AGTAAT, the binding signal is 1.02 fold enrichment (6-mer frequency, TF over GST control) with FLI1; 1.1 fold enrichment (6-mer frequency, TF over GST control) with ELK1; 1.16 fold enrichment (6-mer frequency, TF over GST control) with GABPA; 1.09 fold enrichment (6-mer frequency, TF over GST control) with ERG; 1.12 fold enrichment (6-mer frequency, TF over GST control) with ELF1; 1.19 fold enrichment (6-mer frequency, TF over GST control) with EHF. In addition, the binding signal is 1.17 fold enrichment (6-mer frequency, TF over GST control) in the test with SPI1; 1.1 fold enrichment (6-mer frequency, TF over GST control) in the test with SPIB; 1.12 fold enrichment (6-mer frequency, TF over GST control) with ELK3; 1.05 fold enrichment (6-mer frequency, TF over GST control) with FEV; 1.12 fold enrichment (6-mer frequency, TF over GST control) in the test with ETV5; 1.3 fold enrichment (6-mer frequency, TF over GST control) in the test with HSF1. Moreover, the binding signal in the test with SPIC is 1.12 fold enrichment (6-mer frequency, TF over GST control); with ELF4 it was 1.1 fold enrichment (6-mer frequency, TF over GST control); with ELK4, 1.08 fold enrichment (6-mer frequency, TF over GST control); with ETV2, 1.24 fold enrichment (6-mer frequency, TF over GST control); with ELF3, 1.08 fold enrichment (6-mer frequency, TF over GST control); with CRX, 1.61 fold enrichment (6-mer frequency, TF over GST control). In addition, in the test with ETV1, the binding signal is 1.06 fold enrichment (6-mer frequency, TF over GST control).
